# Laboratory results as given in ChEMBL document CHEMBL3988442, “University of Dundee, Small-Polar-MMV Screening Library” (2021).
# For some assays here: Results with a measured potency or affinity are listed apart.
# Assays:
# Parameters in all cases: scale not given: direction of the effect not stated beside the values
# [1] = biological target: Protein translocase subunit SecA (Escherichia coli (strain K12)) (UniProt P10408); test: Assay to Identify E. coli SecA ATPase Inhibitors; format: functional; settings: 30 µM
# Protein translocase subunit SecA (Escherichia coli (strain K12)), sequence (P10408 whole entry): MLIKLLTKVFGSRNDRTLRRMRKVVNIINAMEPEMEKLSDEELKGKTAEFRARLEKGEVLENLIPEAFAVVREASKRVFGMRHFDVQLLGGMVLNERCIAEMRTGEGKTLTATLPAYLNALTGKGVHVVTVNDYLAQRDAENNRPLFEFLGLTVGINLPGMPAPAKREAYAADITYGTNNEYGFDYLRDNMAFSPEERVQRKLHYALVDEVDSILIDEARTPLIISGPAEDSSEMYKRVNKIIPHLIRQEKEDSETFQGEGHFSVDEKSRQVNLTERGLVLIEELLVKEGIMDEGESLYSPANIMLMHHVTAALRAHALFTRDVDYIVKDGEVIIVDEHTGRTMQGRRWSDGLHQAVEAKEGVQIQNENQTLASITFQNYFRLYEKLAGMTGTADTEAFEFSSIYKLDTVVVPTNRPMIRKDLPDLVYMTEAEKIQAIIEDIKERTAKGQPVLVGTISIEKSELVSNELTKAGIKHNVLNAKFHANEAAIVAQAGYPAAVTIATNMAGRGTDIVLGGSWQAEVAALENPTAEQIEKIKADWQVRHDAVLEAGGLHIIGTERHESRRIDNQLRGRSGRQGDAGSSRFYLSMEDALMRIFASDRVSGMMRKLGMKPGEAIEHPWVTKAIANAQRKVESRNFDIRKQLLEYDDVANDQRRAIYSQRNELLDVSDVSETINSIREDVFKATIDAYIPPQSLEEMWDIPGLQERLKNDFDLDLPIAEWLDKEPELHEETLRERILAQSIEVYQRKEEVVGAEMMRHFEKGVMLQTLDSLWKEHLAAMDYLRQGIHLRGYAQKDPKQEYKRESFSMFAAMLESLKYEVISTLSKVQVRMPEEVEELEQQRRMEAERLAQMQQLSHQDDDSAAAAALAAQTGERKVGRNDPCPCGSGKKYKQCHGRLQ
# [2] = biological target: T1, Ubiquitin-activating enzyme e1, putative (Leishmania donovani (strain BPK282A1)) (UniProt E9BSI1); test: Leishmania donovani Ubiquitin Activating Enzyme (LdE1); format: functional; settings: 30 µM
# T1 sequence (whole entry): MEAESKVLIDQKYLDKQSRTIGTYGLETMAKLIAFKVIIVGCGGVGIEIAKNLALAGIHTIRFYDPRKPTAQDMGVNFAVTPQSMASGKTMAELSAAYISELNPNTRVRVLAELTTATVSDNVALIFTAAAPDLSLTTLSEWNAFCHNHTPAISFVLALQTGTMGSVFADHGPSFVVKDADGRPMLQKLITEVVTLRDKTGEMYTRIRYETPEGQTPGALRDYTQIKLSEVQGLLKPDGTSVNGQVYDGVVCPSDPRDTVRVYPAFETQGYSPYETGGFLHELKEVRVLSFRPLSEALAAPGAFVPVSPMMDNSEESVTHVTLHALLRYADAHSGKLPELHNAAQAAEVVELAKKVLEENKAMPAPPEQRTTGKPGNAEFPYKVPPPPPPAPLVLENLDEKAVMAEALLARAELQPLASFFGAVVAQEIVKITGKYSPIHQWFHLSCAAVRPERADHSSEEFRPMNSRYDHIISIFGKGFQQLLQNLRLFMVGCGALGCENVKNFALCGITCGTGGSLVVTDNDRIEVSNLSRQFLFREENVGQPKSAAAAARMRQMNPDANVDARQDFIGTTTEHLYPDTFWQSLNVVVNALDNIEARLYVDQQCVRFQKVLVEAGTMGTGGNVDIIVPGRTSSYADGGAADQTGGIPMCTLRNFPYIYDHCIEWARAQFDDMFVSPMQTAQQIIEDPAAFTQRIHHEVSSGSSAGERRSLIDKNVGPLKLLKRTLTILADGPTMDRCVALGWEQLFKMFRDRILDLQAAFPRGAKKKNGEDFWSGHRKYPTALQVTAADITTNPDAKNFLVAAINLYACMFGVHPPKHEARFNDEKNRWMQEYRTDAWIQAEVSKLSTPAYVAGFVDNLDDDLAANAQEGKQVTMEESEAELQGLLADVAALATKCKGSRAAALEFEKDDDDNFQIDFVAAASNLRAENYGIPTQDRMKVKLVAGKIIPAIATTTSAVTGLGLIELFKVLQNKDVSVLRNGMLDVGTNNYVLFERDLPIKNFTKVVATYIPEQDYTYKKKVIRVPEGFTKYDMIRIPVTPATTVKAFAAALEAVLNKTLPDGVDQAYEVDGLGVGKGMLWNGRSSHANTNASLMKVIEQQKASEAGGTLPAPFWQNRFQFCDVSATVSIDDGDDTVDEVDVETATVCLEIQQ
# [3] = biological target: AMP-activated protein kinase, AMPK (Homo sapiens) (UniProt P54646+O43741+P54619+Q9UGJ0+Q9Y478+Q13131+Q9UGI9); test: AMP-dependent Kinase enzyme assay. An in vitro enzyme assay that detects ADP turnover that is directly proportional to AMPK activity. This uses naive AMPK that is activated during the assay with MK-8722; format: functional; settings: 30 µM
# [4] = biological target: Sialic acid-binding Ig-like lectin 9 (Homo sapiens) (UniProt Q9Y336); test: Hs-Siglec9 ALPHAscreen SOP 20170721; settings: 10 µM
# Sialic acid-binding Ig-like lectin 9 (Homo sapiens), sequence (Q9Y336 whole entry): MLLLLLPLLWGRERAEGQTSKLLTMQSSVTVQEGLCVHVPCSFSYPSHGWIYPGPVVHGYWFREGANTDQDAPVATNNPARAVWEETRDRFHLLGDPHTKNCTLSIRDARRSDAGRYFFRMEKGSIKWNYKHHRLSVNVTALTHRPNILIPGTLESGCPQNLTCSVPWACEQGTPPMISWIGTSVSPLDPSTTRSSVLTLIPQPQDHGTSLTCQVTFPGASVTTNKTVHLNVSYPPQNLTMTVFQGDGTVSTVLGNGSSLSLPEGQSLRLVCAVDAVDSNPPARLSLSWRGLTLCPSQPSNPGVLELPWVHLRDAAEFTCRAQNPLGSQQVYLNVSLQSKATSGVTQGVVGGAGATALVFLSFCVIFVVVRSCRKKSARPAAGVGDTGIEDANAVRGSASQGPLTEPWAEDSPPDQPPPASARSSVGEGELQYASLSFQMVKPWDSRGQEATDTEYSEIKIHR
# [5] = tested on: Trypanosoma cruzi; test: Trypanosoma cruzi phosphomannomutase and mannose-1-phosphate guanylyltransferase assay; format: functional; settings: 10 µM
# [6] = biological target: T2, Arginase-2, mitochondrial (Homo sapiens) (UniProt P78540); test: in vitro enzyme assay to detect the production of urea directly proportional to the activity of Arginase II; format: functional; settings: 33.3 µM; also: in the data most compounds retested in dose-response had high values
# T2 sequence (whole entry): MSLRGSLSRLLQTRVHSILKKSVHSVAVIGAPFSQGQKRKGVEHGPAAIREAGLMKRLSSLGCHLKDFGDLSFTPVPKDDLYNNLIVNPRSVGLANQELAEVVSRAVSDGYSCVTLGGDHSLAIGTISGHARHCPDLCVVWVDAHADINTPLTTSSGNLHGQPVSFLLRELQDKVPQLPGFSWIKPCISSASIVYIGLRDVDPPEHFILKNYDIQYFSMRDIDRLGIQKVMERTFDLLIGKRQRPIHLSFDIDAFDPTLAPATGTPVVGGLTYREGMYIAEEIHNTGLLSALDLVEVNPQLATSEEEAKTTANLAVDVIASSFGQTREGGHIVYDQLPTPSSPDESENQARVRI
# [7] = biological target: T3, Proteasome subunit beta (Trypanosoma cruzi) (UniProt O96673); test: Trypanosoma cruzi proteasome chymotrypsin-like activity (TcProtChymo) assay.; also: in the data most compounds retested in dose-response had high values; format: functional; settings: 9.37 µM
# T3 sequence (whole entry): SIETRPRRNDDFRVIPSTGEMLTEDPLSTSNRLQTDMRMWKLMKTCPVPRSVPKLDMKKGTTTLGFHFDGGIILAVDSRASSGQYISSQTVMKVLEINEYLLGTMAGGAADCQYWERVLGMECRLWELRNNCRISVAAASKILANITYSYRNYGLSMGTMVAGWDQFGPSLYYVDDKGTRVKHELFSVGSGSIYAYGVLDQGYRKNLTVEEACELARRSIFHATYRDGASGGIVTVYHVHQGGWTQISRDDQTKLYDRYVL
# [8] = species on record: Homo sapiens; test: To identify inhibition of the IFN signalling (Jak-Stat) pathway via expression of an eGFP reporter gene under the control of an IFN-stimulated response element (ISRE) containing MxA promoter.; format: functional; settings: 30 µM
# [9] = biological target: T4, Tyrosyl-tRNA synthetase, putative (Trypanosoma cruzi (strain CL Brener)) (UniProt Q4DSP6); test: Trypanosoma cruzi tyrosyl tRNA synthetase (TcYRS) _High Tyrosine SOP; format: functional; settings: 30 µM; also: in the data most compounds retested in dose-response had high values
# T4 sequence (whole entry): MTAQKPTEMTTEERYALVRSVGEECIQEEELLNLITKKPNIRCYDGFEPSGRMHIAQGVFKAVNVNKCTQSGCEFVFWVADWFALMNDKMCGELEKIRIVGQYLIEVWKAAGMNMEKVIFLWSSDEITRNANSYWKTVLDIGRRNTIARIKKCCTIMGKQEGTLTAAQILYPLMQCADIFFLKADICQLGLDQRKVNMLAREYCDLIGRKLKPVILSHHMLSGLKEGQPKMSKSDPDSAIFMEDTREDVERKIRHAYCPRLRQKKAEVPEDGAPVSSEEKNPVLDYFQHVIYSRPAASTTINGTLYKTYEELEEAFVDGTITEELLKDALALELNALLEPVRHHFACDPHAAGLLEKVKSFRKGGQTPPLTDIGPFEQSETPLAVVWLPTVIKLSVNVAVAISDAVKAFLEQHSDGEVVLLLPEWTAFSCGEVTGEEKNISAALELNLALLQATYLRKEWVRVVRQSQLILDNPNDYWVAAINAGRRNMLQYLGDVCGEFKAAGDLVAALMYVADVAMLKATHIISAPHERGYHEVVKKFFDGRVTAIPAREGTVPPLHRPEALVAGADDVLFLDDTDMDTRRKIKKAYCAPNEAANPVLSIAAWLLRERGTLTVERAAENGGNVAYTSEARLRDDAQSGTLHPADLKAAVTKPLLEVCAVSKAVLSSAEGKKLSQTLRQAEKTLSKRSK
# [10] = biological target: T4, Tyrosyl-tRNA synthetase, putative (Trypanosoma cruzi (strain CL Brener)); test: Trypanosoma cruzi tyrosyl tRNA synthetase (TcYRS) SOP; format: functional; settings: 30 µM
# [11] = biological target: Chromo domain-containing protein 1 (Saccharomyces cerevisiae (strain ATCC 204508 / S288c) (Baker's yeast)) (UniProt P32657); test: ScCHD-1 Enzyme Inhibition Assay; format: functional; settings: 30 µM; also: in the data most compounds retested in dose-response had high values
# Chromo domain-containing protein 1 (Saccharomyces cerevisiae (strain ATCC 204508 / S288c) (Baker's yeast)), sequence (P32657 whole entry, the tested form may be a part): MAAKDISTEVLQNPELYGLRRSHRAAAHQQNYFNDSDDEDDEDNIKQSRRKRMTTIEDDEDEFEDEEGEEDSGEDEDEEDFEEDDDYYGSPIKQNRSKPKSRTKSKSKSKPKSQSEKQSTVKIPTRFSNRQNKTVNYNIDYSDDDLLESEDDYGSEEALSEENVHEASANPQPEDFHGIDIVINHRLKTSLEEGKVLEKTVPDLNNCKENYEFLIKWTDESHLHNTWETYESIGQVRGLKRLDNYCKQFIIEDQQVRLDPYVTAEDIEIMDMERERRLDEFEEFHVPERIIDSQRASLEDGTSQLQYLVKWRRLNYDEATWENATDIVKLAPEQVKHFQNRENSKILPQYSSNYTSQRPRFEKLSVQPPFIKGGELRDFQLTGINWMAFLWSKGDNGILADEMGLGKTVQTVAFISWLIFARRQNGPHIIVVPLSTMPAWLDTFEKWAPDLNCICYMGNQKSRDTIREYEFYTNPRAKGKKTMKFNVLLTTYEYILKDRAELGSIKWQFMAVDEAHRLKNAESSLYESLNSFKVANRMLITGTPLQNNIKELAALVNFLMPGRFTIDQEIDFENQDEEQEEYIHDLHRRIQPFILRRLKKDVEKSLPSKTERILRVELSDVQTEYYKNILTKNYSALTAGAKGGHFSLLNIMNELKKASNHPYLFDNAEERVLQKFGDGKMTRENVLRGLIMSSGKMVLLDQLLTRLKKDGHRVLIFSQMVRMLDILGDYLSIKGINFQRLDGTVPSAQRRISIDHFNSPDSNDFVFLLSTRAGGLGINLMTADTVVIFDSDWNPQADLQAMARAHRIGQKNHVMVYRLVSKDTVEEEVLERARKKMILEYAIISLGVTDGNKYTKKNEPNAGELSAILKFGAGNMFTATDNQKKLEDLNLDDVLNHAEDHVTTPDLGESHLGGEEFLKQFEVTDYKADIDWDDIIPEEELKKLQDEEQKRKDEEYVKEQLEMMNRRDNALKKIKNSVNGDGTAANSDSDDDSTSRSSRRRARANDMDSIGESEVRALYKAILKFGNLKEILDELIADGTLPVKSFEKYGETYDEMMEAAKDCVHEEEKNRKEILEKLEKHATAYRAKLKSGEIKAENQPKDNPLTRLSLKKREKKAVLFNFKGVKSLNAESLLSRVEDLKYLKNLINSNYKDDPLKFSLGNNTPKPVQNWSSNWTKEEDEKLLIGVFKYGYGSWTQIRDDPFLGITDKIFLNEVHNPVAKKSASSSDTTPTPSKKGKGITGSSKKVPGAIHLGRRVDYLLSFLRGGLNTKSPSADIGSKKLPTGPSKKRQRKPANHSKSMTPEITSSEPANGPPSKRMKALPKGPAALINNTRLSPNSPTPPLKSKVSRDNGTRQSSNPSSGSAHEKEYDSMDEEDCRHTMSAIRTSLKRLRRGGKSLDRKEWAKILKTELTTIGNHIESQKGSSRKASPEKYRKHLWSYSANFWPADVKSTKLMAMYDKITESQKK
Compound,Percent Effect [1] [%],Percent Effect [2] [%],Percent Effect [3] [%],Percent Effect [4] [%],Percent Effect [5] [%],Percent Effect [6] [%],Percent Effect [7] [%],Percent Effect [8] [%],Percent Effect [9] [%],Percent Effect [10] [%],Percent Effect [11] [%]
Cc1nn(C)c(C)c1CNCc1ccc(N2CCOCC2)nc1,-1.63,11.4,6.09,-0.523,1.95,-1.5,10.6,13.4,8.33,25.3,-25.1
Cc1nc(C)c(CC(=O)Nc2ncc(C)s2)c(=O)[nH]1,-0.904,13.2,-1.41,14.1,1.5,-1.53,-2.51,-6.67,5.39,17.1,-5.26
c1cncc(C2COC3(CCN(CC4CC4)CC3)C2)c1 (configuration not stated),-5.88,5.41,0.748,-4.23,-1.17,4.58,12.9,-13.5,8.91,1.22,-3.69
CNS(=O)(=O)c1ccc(C(=O)N2CCCC2Cc2ccccc2)o1 (configuration not stated),-3.24,-42.1,1.36,-2.48,2.52,1.8,12.6,16.6,4.43,16.1,-9.41
CC(NC(=O)N(C)Cc1ccncc1)c1nncn1C (configuration not stated),-3.28,20.8,3.42,21,2.43,22.5,13.2,-6.33,1.05,15.4,-7.53
COc1ccc(C2=CCN(C(=O)C3CCCN(C(N)=O)C3)CC2)cc1 (configuration not stated),-3.88,7.89,4.4,-4.74,7.75,-2.52,12.9,2.88,6.4,18.5,-7.24
Cc1cc(C)n(CC2CCCN2CC(=O)N(C)Cc2cnn(C)c2)n1 (configuration not stated),-5.54,8.11,-10.7,3.9,1.04,-4.01,13,9.55,6.4,13.6,-11.6
CN(Cc1ccc(F)cc1)C(=O)CN1CCCC(Cn2cncn2)C1 (configuration not stated),-2.63,2.53,1.84,7.47,3.49,1.52,-6.8,-5.05,7.39,3.8,-2.65
CC(NC(=O)Cc1cccs1)c1nnc2n1CCCCC2 (configuration not stated),-5.37,10.8,0.496,4.55,1.95,-1.66,-7.54,-0.0451,3.96,15.8,1.56
CCCc1cc(C(=O)N2CCCC(n3ccnc3C)C2)[nH]n1 (configuration not stated),-3.55,5.06,-3.54,9.52,3.87,3.04,-7.94,15.5,3.45,11.4,-1.51
CN(C)C(CNC(=O)c1cc2c([nH]c1=O)CCCC2=O)c1ccsc1 (configuration not stated),-5.23,16.2,-3.65,17.4,4.55,-0.554,2.51,1.27,5.94,18.3,45
CC(Cn1cccn1)NC(=O)NCc1ccc(S(N)(=O)=O)cc1 (configuration not stated),-1.8,15.6,6.57,-7.88,-1.27,-1.05,13.7,6,9.52,23.5,-18.9
Cc1cc(CN2Cc3ccccc3CC2c2nnc(C)o2)on1 (configuration not stated),-3.58,2.6,6.16,3.48,2.25,4.84,0.728,-4.28,6.67,9.41,-13.4
COc1ccc(OCC(=O)NC(C)c2ccccc2)c(C(=O)O)c1 (configuration not stated),-7.92,0,-0.906,3.42,-4.4,-0.744,6.78,-2.11,-1.07,-1.24,-2.92
O=C(CCc1ccccc1)Nc1ncccc1OC(F)F,-2.62,6.94,-0.321,-1.86,-3.4,-0.883,13.5,-3.51,1.05,0,-2.3
COc1cccc(-c2nccnc2C2CCN(C(C)=O)CC2)c1,-1.31,9.46,8.79,-0.0533,-0.593,1.16,15.1,-0.133,3.23,14.3,-14.9
c1ccc(OCCN2CCCC(c3noc(C4CC4)n3)C2)cc1 (configuration not stated),-8.89,0,3.25,-3.02,-3.02,-1.56,10.1,6.37,-4.92,1.24,-2.68
Cc1noc(CN2CCOC(CN(C)C)C2)n1 (configuration not stated),-2.18,24.3,0.532,-4.95,5.11,2.77,11.3,22.3,5.94,18.3,-7.83
O=C(NCCc1ccn(-c2ccccc2)n1)N1CCC1,-2.79,15.6,-0.615,-16.6,1.67,-2.32,25.5,4.57,5.71,25.9,-20.8
CCOc1ccnc(N2CCN(C(=O)c3cc(Cl)c[nH]3)CC2)n1,-4.52,12.7,0.626,5.17,1.98,0.38,2.54,0.798,9.36,21.5,-5.03
CCOC(=O)N1CCN(C(=O)CCn2ccc3c(OC)cccc32)CC1,-0.914,0,-4.91,2.66,-6.91,-10.7,15.8,35,2.13,-2.6,-1.25
CCOC(C)c1nc(CN2CCN(c3nccc(C)n3)CC2)cs1 (configuration not stated),-1.18,0,-0.85,-1.42,0.386,-0.476,10.2,-0.937,-3.7,2.44,-2.47
